Results reported in PubChem BioAssay (NCATS).
A number with no mark means an inactive call. Records with an inconclusive call do not appear. Entries that show only a call come without a potency. Activity calls are given as the source filed them. Unless noted, calls follow the shape of the dose curve; as a rule, active = well fitted curve in the direction sought with a large enough effect; inconclusive = small, poorly fitted or top-dose-only effect, or another doubt; inactive = no such curve, though single readings can be large; an effect the other way counts as inactive or inconclusive.

What was measured:
C33A = test: Primary qHTS to identify gynecologic anti-cancer compounds using libraries of approved drugs and bioactive compounds (AID 1345084); conditions: Gynecologic cancer cell panel viability, ATPlite luminescence, 48 h; series mostly up to 57.5 µM; also: nearly all actives have a fitted effect of over 55% in size; also: potency is read from the fitted curve at half-maximal effect
Summary of the method: (§1)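 Cell viability after 48 h drug treatment, ATPlite luminescence readout; five doses.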

HeLa = test: as above; conditions: Gynecologic cancer cell panel viability, ATPlite luminescence, 48 h; series mostly up to 57.5 µM
Summary of the method: as §1

Hek293T = test: as above; conditions: Gynecologic cancer cell panel viability, ATPlite luminescence, 48 h, control line for the selectivity index; series mostly up to 57.5 µM
Summary of the method: as §1

JEG-3 = test: as above; conditions: Gynecologic cancer cell panel viability, ATPlite luminescence, 48 h; series mostly up to 57.5 µM
Summary of the method: as §1

PA-1 = test: as above; conditions: Gynecologic cancer cell panel viability, ATPlite luminescence, 48 h; series mostly up to 57.5 µM
Summary of the method: as §1

SKOV3 = test: as above; conditions: Gynecologic cancer cell panel viability, ATPlite luminescence, 48 h; series mostly up to 57.5 µM
Summary of the method: as §1

Tov-21-G = test: as above; conditions: Gynecologic cancer cell panel viability, ATPlite luminescence, 48 h; series mostly up to 57.5 µM
Summary of the method: as §1

Tov112D = test: as above; conditions: Gynecologic cancer cell panel viability, ATPlite luminescence, 48 h; series mostly up to 57.5 µM
Summary of the method: as §1

WaGa = test: qHTS assay to identify novel small-molecules to repurpose for Merkel cell carcinoma treatment (AID 1296009); conditions: MCC and control cell lines, CellTiter-Glo viability, 72 h; series mostly up to 46 µM; also: nearly all actives have a fitted effect of over 60% in size; also: potency is read from the fitted curve at half-maximal effect
Summary of the method: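 Cell viability, measured as CellTiter-Glo luminescence, was normalized between DMSO and no-cell wells. The cells had been exposed to 8- or 11-point compound dilutions for 72 hr at 37 degree celsius.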

[1] = qHTS assay to identify inhibitors of the type 1 interferon - major histocompatibility complex class I in skeletal muscle: Counter screen cell viability and HiBit confirmation (AID 1347412); conditions: iHSKM muscle cells + IFN-b, HiBiT or CellTiter-Glo, 24 h; Potency: HiBiT; Viability, at 45.9 µM (top of the series); also: nearly all actives have a fitted effect of over 60% in size; also: potency is read from the fitted curve at half-maximal effect
Summary of the method: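 HLA-B*08:01–HiBiT knock-in immortalized human myoblasts (C25cl48) stimulated with 4.0 ng/ml human IFN-beta and dosed with compound in a 12-point 1:3 titration (top final 46 uM). After 24 hrs at 37 C, HiBiT lytic luminescence or CellTiter Glo ATP read out.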

[2] = qHTS assay for small molecule activators of the human pregnane X receptor (PXR) signaling pathway (AID 720659; call rule not given here)
CASKI = test: Primary qHTS to identify gynecologic anti-cancer compounds using libraries of approved drugs and bioactive compounds (AID 1345084); conditions: Gynecologic cancer cell panel viability, ATPlite luminescence, 48 h; series mostly up to 57.5 µM; also: nearly all actives have a fitted effect of over 55% in size; also: potency is read from the fitted curve at half-maximal effect
Summary of the method: as §1

Es-2 = test: as above; conditions: Gynecologic cancer cell panel viability, ATPlite luminescence, 48 h; series mostly up to 57.5 µM
Summary of the method: as §1

OV90 = test: as above; conditions: Gynecologic cancer cell panel viability, ATPlite luminescence, 48 h; series mostly up to 57.5 µM
Summary of the method: as §1

[3] = biological target: Nuclear receptor subfamily 1 group I member 2 (Rattus norvegicus) (UniProt Q9R1A7); test: qHTS assay for small molecule activators of the rat pregnane X receptor (rPXR) signaling pathway (AID 651751; call rule not given here); conditions: rPXR reporter cells, luciferase (One-Glo), 24 h
astro = test: Drug repurposing screens with cells derived from glioblastoma tumor samples (AID 1345199); conditions: viability, ATP luminescence, 48 h; series mostly up to 45.9 µM; also: nearly all actives have a fitted effect of over 40% in size
Summary of the method: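 Primary testing used CD133+ neurospheres from four GBM patients, seven concentrations, 48 h exposure and ATP-based viability; confirmation added three slower-growing patient lines.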

Sequence of Nuclear receptor subfamily 1 group I member 2 (Rattus norvegicus) (Q9R1A7 whole entry, looked up): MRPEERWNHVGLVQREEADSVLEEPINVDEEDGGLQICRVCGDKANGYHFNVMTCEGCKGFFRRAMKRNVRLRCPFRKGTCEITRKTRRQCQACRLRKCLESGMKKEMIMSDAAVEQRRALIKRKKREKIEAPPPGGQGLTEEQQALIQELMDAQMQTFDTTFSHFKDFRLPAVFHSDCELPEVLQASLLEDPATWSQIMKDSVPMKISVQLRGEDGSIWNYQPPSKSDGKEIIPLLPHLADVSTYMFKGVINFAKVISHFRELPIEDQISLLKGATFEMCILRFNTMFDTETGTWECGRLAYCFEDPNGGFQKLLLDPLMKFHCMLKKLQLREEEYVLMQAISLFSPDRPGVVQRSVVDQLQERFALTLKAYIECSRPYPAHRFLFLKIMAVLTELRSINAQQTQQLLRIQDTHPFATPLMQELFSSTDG

Oc1cc(-c2nc(-c3ccccc3)[nH]c2-c2ccncc2)ccc1Cl
Potency (C33A): inactive
Potency (HeLa): inactive
Potency (Hek293T): inactive
Potency (JEG-3): inactive
Potency (PA-1): inactive
Potency (SKOV3): inactive
Potency (Tov-21-G): 17.8 µM (active)
Potency (Tov112D): inactive

CC(C)c1cnn2c(NCc3ccccc3)cc(NCCCCCCN)nc12
Potency (WaGa): inactive
Potency [1]: inactive

CC(C=CC1=C(C)CCCC1(C)C)=CC=CC(C)=CC(=O)Nc1ccc(O)cc1
outcome [2]: inactive

Cc1cnc(Nc2ccc(N3CCN(C)CC3)cc2)nc1Nc1cccc(S(=O)(=O)NC(C)(C)C)c1
Potency (WaGa): 11.8 µM (active)
Potency [1]: 2.79 µM (active)

Cc1ccc2nc(NCCN)c3ncc(C)n3c2c1
Potency [1]: 3.13 µM (active)

CN(C)CC(=O)N1CCC(c2ccc(NC(=O)c3ncc(C#N)[nH]3)c(C3=CCCCC3)c2)CC1
Potency (C33A): inactive
Potency (CASKI): inactive
Potency (Es-2): inactive
Potency (HeLa): inactive
Potency (Hek293T): inactive
Potency (JEG-3): inactive
Potency (OV90): inactive
Potency (SKOV3): inactive
Potency (Tov-21-G): inactive

Oc1ccc([C@@H]2Oc3ccc(O)cc3[C@@H]3CCC[C@@H]32)cc1
Potency (C33A): inactive
Potency (Es-2): inactive
Potency (OV90): inactive
Potency (Tov-21-G): inactive

Cc1cc(Nc2ncc3c(n2)N(C)C(=O)N(c2cc(NC(=O)c4cccc(C(F)(F)F)c4)ccc2C)C3)n(C)n1
Potency [1]: 0.883 µM (active)

O=C1c2cccc(O)c2C(=O)c2c(O)cc(CO)cc21
Potency (WaGa): inactive
max response [3]: -0.0257%
outcome [2]: inactive

CCc1ccc(C(=O)Nc2cc(CN3CCN(C)CC3)cc(C(F)(F)F)c2)cc1C#Cc1cnc2ccnn2c1
Potency (OV90): inactive
Potency [1]: 24.9 µM (active)

C#CCC(Cc1cnc2nc(N)nc(N)c2n1)c1ccc(C(=O)N[C@@H](CCC(=O)O)C(=O)O)cc1 (stereo not given in full)
Potency (WaGa): 0.526 µM (active)
Potency (astro): inactive
